Data: PubChem BioAssay AID1159580 (chemical genetic matrix, 2015)
Several values for one entry are separate records, joined by “and”; a condition that tells them apart may be missing. Identical values can stand only once. Among all 5,500 compounds or so, about 2,000 (36%) were called active. About 18% were inconclusive and are not listed. Rule as the data show it: active = normalized growth mostly below about 0.91 (no sharp cut-off); inconclusive = no clear call, values can overlap the other calls; inactive = mostly above about 0.92. The list shows a part of the results.

Experiment: chemical genetic growth profiling, strain panel (AID 1159580);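 also: tested at 20 µM; growth read once vehicle control cultures reached saturation at 30 °C; 1 = growth at the plate median or of vehicle wells; lower values mean less growth of the strain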
Conditions: S. cerevisiae deletion strains, growth OD
[1] = locus YAL013W, strain DEP1, active compounds read low
[2] = locus YAL040C, strain CLN3, active compounds read low
[3] = locus YCL061C, strain MRC1 (second series), active compounds read low
[4] = locus YDR363W, strain ESC2, active compounds read low
[5] = locus YER002W, strain NOP16, active compounds read low
[6] = locus YMR307W, strain GAS1, active compounds read low
[7] = locus YNL153C, strain GIM3, active compounds read low
[8] = locus YNL175C, strain NOP13, active compounds read low
[9] = locus YNL197C, strain WHI3, active compounds read low
[10] = locus YNL224C, strain SQS1, active compounds read low
[11] = locus YOR083W, strain WHI5 (second series), active compounds read low
[12] = locus YBR229C, strain ROT2, active compounds read low
[13] = locus YCL061C, strain MRC1, active compounds read low
[14] = locus YDL101C, strain DUN1, active compounds read low
[15] = locus YDR150W, strain NUM1, active compounds read low
[16] = locus YEL061C, strain CIN8, active compounds read low
[17] = locus YHR030C, strain SLT2, active compounds read low
[18] = locus YJL187C, strain SWE1, active compounds read low
[19] = locus YJR043C, strain POL32, active compounds read low
[20] = locus YJR075W, strain HOC1, active compounds read low
[21] = locus YLR039C, strain RIC1, active compounds read low
[22] = locus YLR262C, strain YPT6, active compounds read low
[23] = locus YNL322C, strain KRE1, active compounds read low
[24] = locus YOL006C, strain TOP1, active compounds read low
[25] = locus YPL055C, strain LGE1, active compounds read low
[26] = locus YGR078C, strain PAC10, active compounds read low

Measured: normalized growth

Cc1c(C(=O)c2cccc3ccccc23)c2cccc3c2n1[C@H](CN1CCOCC1)CO3
inactive: [1] 0.978 | [2] 1.01 | [3] 0.986 | [4] 0.973 | [5] 0.998 | [6] 1.01 | [7] 0.983 | [8] 0.992 | [9] 0.988 | [10] 1.02 | [11] 1.02

C=C(C)C1CNC(C(=O)O)C1CC(=O)O (stereo unspecified)
inactive: [1] 1.01 | locus YAL021C, strain ccr4, active compounds read low 0.995 | locus YAL026C, strain drs2, active compounds read low 0.996 | locus YAL030W, strain snc1, active compounds read low 0.99 | locus YBL061C, strain skt5, active compounds read low 0.992 | locus YBR009C, strain hhf1, active compounds read low 0.987 | locus YBR021W, strain FUR4, active compounds read low 0.986 | locus YBR023C, strain chs3, active compounds read low 0.987 | locus YBR171W, strain sec66, active compounds read low 0.986 | [12] 1.01 | locus YBR231C, strain swc5, active compounds read low 1 | locus YBR279W, strain paf1, active compounds read low 0.997 | locus YCL011C, strain gbp2, active compounds read low 0.985 | locus YCL016C, strain dcc1, active compounds read low 0.998 | locus YCL029C, strain bik1, active compounds read low 1.03 | [13] 0.999 | locus YCL069W, strain vba3, active compounds read low 0.995 | locus YCR088W, strain abp1, active compounds read low 0.988 | locus YDL005C, strain med2, active compounds read low 0.984 | locus YDL035C, strain GPR1, active compounds read low 1.03 | locus YDL040C, strain nat1, active compounds read low 0.986 | locus YDL074C, strain BRE1, active compounds read low 1.03 | [14] 1.02 | locus YDL185W, strain tfp1, active compounds read low 1.04 | locus YDL192W, strain arf1, active compounds read low 1.02 | locus YDR001C, strain nth1, active compounds read low 0.99 | locus YDR069C, strain doa4, active compounds read low 0.981 | locus YDR101C, strain arx1, active compounds read low 1.01 | locus YDR137W, strain rgp1, active compounds read low 0.972 | [15] 1.01 | locus YDR159W, strain sac3, active compounds read low 0.985 | locus YDR162C, strain NBP2, active compounds read low 1.05 | locus YDR195W, strain ref2 0.967 | locus YDR297W, strain sur2, active compounds read low 0.993 | locus YDR318W, strain mcm21, active compounds read low 1.01 | locus YDR334W, strain swr1, active compounds read low 0.992 | locus YDR335W, strain msn5, active compounds read low 0.994 | locus YDR388W, active compounds read low 1.01 | locus YDR392W, strain spt3, active compounds read low 0.947 | locus YDR502C, strain sam2, active compounds read low 1.03 | locus YEL003W, strain gim4, active compounds read low 0.999 | locus YEL037C, strain rad23, active compounds read low 0.988 | locus YEL061C, strain CIN8 (second series), active compounds read low 0.986 | [16] 1 | locus YER015W, strain faa2, active compounds read low 0.993 | locus YER016W, strain bim1, active compounds read low 0.978 | locus YER110C, active compounds read low 1.02 | locus YER111C, strain swi4, active compounds read low 0.996 | locus YER155C, strain BEM2 (second series), active compounds read low 0.989 | locus YER155C, strain BEM2, active compounds read low 0.99 | locus YER167W, strain BCK2, active compounds read low 1.01 | locus YFR010W, strain ubp6, active compounds read low 0.996 | locus YGL078C, strain dbp3, active compounds read low 1.02 | locus YGL086W, strain mad1, active compounds read low 1.02 | locus YGL167C, strain pmr1, active compounds read low 0.996 | locus YGL173C, strain kem1, active compounds read low 0.983 | locus YGL227W, strain vid30, active compounds read low 0.989 | locus YGL240W, strain doc1, active compounds read low 1.01 | locus YGL248W, strain PDE1, active compounds read low 1.01 | locus YGL253W, strain hxk2, active compounds read low 1 | locus YGR135W, strain pre9, active compounds read low 1.03 | locus YGR252W, strain gcn5, active compounds read low 1.07 | locus YHR013C, strain ard1, active compounds read low 0.984 | locus YHR027C, strain rpn1, active compounds read low 0.989 | [17] 1.01 and 0.998 | locus YHR079C, strain IRE1 (second series), active compounds read low 1.02 | locus YHR079C, strain IRE1, active compounds read low 0.987 | locus YHR094C, strain hxt1, active compounds read low 1.03 | locus YHR129C, strain ARP1, active compounds read low 1.02 | locus YHR142W, strain chs7, active compounds read low 0.988 | locus YHR200W, strain rpn10, active compounds read low 1.01 | locus YIL066C, strain RNR3, active compounds read low 1.04 | locus YIL073C, strain SPO22, active compounds read low 1.07 | locus YIL125W, strain kgd1, active compounds read low 1.02 | locus YIR030C, strain dcg1, active compounds read low 1.02 | locus YJL092W, strain hpr5, active compounds read low 0.989 | locus YJL095W, strain BCK1 (second series), active compounds read low 0.99 | locus YJL095W, strain BCK1, active compounds read low 1.05 and 0.992 | locus YJL115W, strain asf1, active compounds read low 0.98 | locus YJL129C, strain trk1, active compounds read low 1 | locus YJL134W, strain LCB3, active compounds read low 1.01 | locus YJL154C, strain vps35, active compounds read low 0.99 | locus YJL164C, strain tpk1, active compounds read low 0.999 | locus YJL166W, strain qcr8, active compounds read low 0.996 | locus YJL168C, strain set2, active compounds read low 1.01 | locus YJL187C, strain SWE1 (second series), active compounds read low 1.03 | [18] 0.998 | [19] 1.02 | locus YJR066W, strain TOR1, active compounds read low 0.931 | [20] 1.03 | locus YKL009W, strain mrt4, active compounds read low 1.03 | locus YKL068W, active compounds read low 1.02 | locus YKL085W, strain MDH1 (second series), active compounds read low 1.01 | locus YKL085W, strain MDH1, active compounds read low 1.01 | locus YKL160W, strain elf1, active compounds read low 1 | locus YKR001C, strain vps1, active compounds read low 1.03 | locus YKR026C, strain gcn3, active compounds read low 0.971 | locus YKR091W, strain srl3, active compounds read low 0.999 | locus YLL001W, strain dnm1, active compounds read low 0.994 | locus YLL026W, active compounds read low 1 | locus YLL041C, strain sdh2, active compounds read low 0.996 | locus YLR027C, strain aat2, active compounds read low 0.992 | [21] 1.11 | locus YLR058C, strain SHM2, active compounds read low 1.02 | locus YLR102C, strain apc9, active compounds read low 1.01 | locus YLR113W, strain HOG1, active compounds read low 0.987 | locus YLR221C, strain rsa3, active compounds read low 0.998 | locus YLR258W, strain gsy2, active compounds read low 0.988 | locus YLR262C, strain YPT6 (second series), active compounds read low 0.991 | [22] 1.09 | locus YLR268W, strain sec22, active compounds read low 1.02 | locus YLR320W, strain mms22, active compounds read low 0.991 | locus YLR330W, strain CHS5, active compounds read low 1.01 | locus YLR342W, strain FKS1 (second series), active compounds read low 1.04 | locus YLR342W, strain FKS1, active compounds read low 0.987 | locus YLR357W, strain rsc2, active compounds read low 0.975 | locus YLR370C, strain arc18, active compounds read low 0.986 | locus YLR371W, strain rom2, active compounds read low 0.995 | locus YLR384C, strain iki3, active compounds read low 0.97 | locus YLR418C, strain cdc73, active compounds read low 1.03 | locus YML016C, strain PPZ1, active compounds read low 1.02 | locus YML032C, strain rad52, active compounds read low 1.03 | locus YML120C, strain ndi1, active compounds read low 1 | locus YML124C, strain tub3, active compounds read low 1.02 | locus YMR058W, strain fet3, active compounds read low 0.993 | locus YMR078C, strain ctf18, active compounds read low 1.03 | locus YMR125W, strain sto1, active compounds read low 0.97 | locus YMR129W, active compounds read low 1 | locus YMR205C, strain PFK2, active compounds read low 0.962 | locus YMR223W, strain ubp8, active compounds read low 1.02 | locus YMR231W, strain pep5, active compounds read low 0.989 | [6] 1.07 | locus YNL067W, strain RPL9B, active compounds read low 1.02 | locus YNL071W, strain lat1, active compounds read low 0.999 | [7] 1.02 | locus YNL183C, strain NPR1, active compounds read low 0.909 | locus YNL209W, strain ssb2, active compounds read low 0.991 | locus YNL233W, strain BNI4, active compounds read low 1.03 | locus YNL248C, strain rpa49, active compounds read low 1.01 | locus YNL250W, strain rad50, active compounds read low 1.03 | locus YNL271C, strain bni1, active compounds read low 1.02 | locus YNL298W, strain CLA4, active compounds read low 1.02 | locus YNL307C, strain MCK1, active compounds read low 1.02 | locus YNL322C, strain KRE1 (second series), active compounds read low 0.991 | [23] 1 | locus YNR049C, strain mso1, active compounds read low 0.986 | locus YNR052C, strain pop2, active compounds read low 1.01 | [24] 1.14 | locus YOL012C, strain htz1 0.909 | locus YOL147C, strain pex11, active compounds read low 1.01 | locus YOR001W, strain rrp6, active compounds read low 1.01 | locus YOR061W, strain CKA2, active compounds read low 1.01 | locus YOR069W, strain VPS5, active compounds read low 1.01 | locus YOR070C, strain gyp1, active compounds read low 0.985 | locus YOR080W, strain dia2, active compounds read low 0.983 | locus YOR083W, strain WHI5, active compounds read low 1 | locus YOR106W, strain vam3, active compounds read low 1.02 | locus YOR136W, strain idh2, active compounds read low 1.02 | locus YOR144C, strain elg1, active compounds read low 1 | locus YOR184W, strain ser1, active compounds read low 1.02 | locus YOR231W, strain MKK1, active compounds read low 0.992 | locus YOR265W, strain rbl2, active compounds read low 0.994 | locus YOR270C, strain vph1, active compounds read low 1.02 | locus YOR290C, strain snf2, active compounds read low 1 | locus YOR316C, strain cot1, active compounds read low 1 | locus YPL051W, strain arl3, active compounds read low 0.998 | [25] 1.03 | locus YPL078C, strain atp4, active compounds read low 1.01 | locus YPL106C, strain sse1, active compounds read low 0.978 | locus YPL240C, strain hsp82, active compounds read low 0.997 | locus YPL256C, strain CLN2, active compounds read low 0.977 | locus YPR119W, strain clb2, active compounds read low 1 | locus YPR141C, strain kar3, active compounds read low 1.03 | locus YPR163C, strain tif3, active compounds read low 1.02 | locus YPR167C, strain met16, active compounds read low 1.02 | strain wtn01, active compounds read low 1.02

CNc1cc(NS(=O)(=O)c2ccc(N)cc2)nc(NC)n1
inactive: [2] 0.991 | [3] 0.986 | [4] 0.974 | [5] 0.98 | [26] 0.994 | [6] 1 | [7] 1.01 | [8] 0.993 | [9] 0.991 | [10] 0.994 | [11] 0.993

CC(C)(C)C(=O)Nc1ccc(F)cc1
inactive: [1] 1 | [12] 1 | [13] 0.991 | [14] 0.994 | locus YDL134C, strain PPH21, active compounds read low 1.02 | [15] 0.985 | [16] 1.01 | [26] 0.999 | [17] 1.02 | locus YHR087W, strain rtc3, active compounds read low 1 | [18] 1.01 | [19] 1.01 | [20] 0.962 | [21] 1.07 | locus YLR058C, strain SHM2 (second series), active compounds read low 1.01 | locus YLR085C, strain ARP6, active compounds read low 1.05 | [22] 1.01 | locus YML094W, strain GIM5, active compounds read low 1 | locus YMR219W, strain ESC1, active compounds read low 1 | locus YMR263W, strain SAP30, active compounds read low 1 | [7] 0.995 | locus YNL298W, strain CLA4 (second series), active compounds read low 1.04 | [23] 0.994 | locus YNR030W, strain Alg12, active compounds read low 1.02 | [24] 1.01 | [25] 0.946 | locus YPL241C, strain CIN2, active compounds read low 1.01 | locus YPR135W, strain CTF4, active compounds read low 0.956
